Test results as given in the supplement of paper PMC7156485.
Several values for one entry are separate records, joined by “and”; a condition that tells them apart may be missing. Identical values can stand only once. ± gives the standard deviation of the averaged measurements.

Experiments:
Conditions in all cases: concentration: 10 µM; 24 h
HCC1569 [1] = assay: cell number relative to DMSO (% of DMSO); higher = more cells (less growth inhibition / toxicity)
Summary of the method: (§1)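 HCC1569 and TDF cells were seeded at 800 per well in 384-well plates in RPMI with 10% FBS and treated with compounds at 10 µM for 24 h at 37 °C, in triplicate. After fixation in 3.7% formaldehyde, cells were stained with a rabbit anti-H1.0 antibody, an AlexaFluor 647 secondary and DAPI, and six fields per well were imaged at ×10. H1.0 nuclear intensity or cell number is given as percent of the plate control, using the median of replicates, with HCC1569 values smoothed for positional effects.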

TDF [2] = assay: as above
Summary of the method: as §1

TDF [3] = assay: H1.0 immunofluorescence intensity relative to DMSO (% of DMSO); higher = stronger H1.0 induction, active = 120 or more
Summary of the method: as §1

HCC1569 [4] = assay: H1.0 immunofluorescence intensity relative to DMSO (% of DMSO); higher = stronger H1.0 induction, active = 140 or more
Summary of the method: as §1
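Wherever H1.0 immunofluorescence intensity relative to DMSO is given: TDF is a line of transformed human dermal fibroblasts of mesenchymal origin.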
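Wherever cell number relative to DMSO is given: TDF denotes transformed human dermal fibroblasts of mesenchymal origin.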

SMILES	cell number (HCC1569 [1])	cell number (TDF [2])	H1.0 immunofluorescence intensity (TDF [3])	H1.0 immunofluorescence intensity (HCC1569 [4])
NCCC(O)(P(=O)([O-])O)P(=O)([O-])O.O.O.O.O.O.[Na+].[Na+] [Pamidronate.2Na.5H2O]	101	96.8	95 (inactive)	107 (inactive)
CCN(CC)CCOC(=O)c1cc(Cl)c(N)cc1OC.Cl [SDZ-205,557 hydrochloride]	105	98.8	85.4 (inactive)	86.8 (inactive)
CC(NC(CCc1ccccc1)C(=O)O)C(=O)N1CCCC1C(=O)O (stereo not drawn) [Enalaprilat]	98.7	86.2	104 (inactive)	96.9 (inactive)
COc1cc2oc(-c3ccc(O)c(O)c3)cc(=O)c2c(O)c1OC	75	82	91.1 (inactive)	118 (inactive)
COc1ccccc1N1CCN(CCCCNC(=O)c2ccc3ccccc3c2)CC1	99.1	111	106 (inactive)	97.4 (inactive)
O=C(O)c1cc(=O)c2ccc(Cl)cc2[nH]1 [7-Chlorokynurenic acid]	96.9	105	92 (inactive)	91 (inactive)
CN(C)CCCN1c2ccccc2CCc2ccc(Cl)cc21.Cl [Clomipramine hydrochloride]	89.6	102	107 (inactive)	122 (inactive)
CCCCOC(=O)NC(=O)C1c2ccccc2Oc2ccccc21 [butyl 9H-xanthen-9-ylcarbonylcarbamate]	102	106	90.1 (inactive)	107 (inactive)
CC(=O)Nc1nc(C)c(S(=O)(=O)Nc2ccc(C(O)(C(F)(F)F)C(F)(F)F)cc2)s1	97.5	109	85.1 (inactive)	111 (inactive)
CC(Cc1ccc(O)c(O)c1)C(C)Cc1ccc(O)c(O)c1 (stereo not drawn)	72.5 and 72.1	108 and 87.9	100 (inactive) and 95.2 (inactive)	116 (inactive) and 122 (inactive)
c1ccc2c(-c3ccncc3)c[nH]c2c1 [Rho Kinase Inhibitor III, Rockout]	105	106	86.9 (inactive)	118 (inactive)
CCCCCCCCC=CCCCCCCCC(=O)O [Oleic Acid]	105	103	91.8 (inactive)	87.8 (inactive)
CC(=O)c1ccc(S(=O)(=O)NC(=O)NC2CCCCC2)cc1 [Acetohexamide]	105	107	102 (inactive)	109 (inactive)
CCN(CC)CCCC(C)Nc1ccnc2cc(Cl)ccc12 (stereo not drawn) [Chloroquine]	101	99.6	98.2 (inactive)	93.6 (inactive)
CCCCCCCCC#CCC#CCC#CCCCC(=O)O [5,8,11-Eicosatriynoic acid]	97.5 ± 3.3	97.3 ± 8	107 (inactive)	98.5 (inactive)
Cc1ccc(S(=O)(=O)Cc2nc(-c3ccc(C(=O)NCc4cccnc4)cc3)oc2C)cc1	87	86.8	102 (inactive)	127 (inactive)
CCCCCCCC/C=C\CCCCCCCC(N)=O [(9Z)-9-octadecenamide]	102	102	102 (inactive)	98.7 (inactive)
COc1ccc(-c2cc3c(C)nc(N)nc3n(C3CCC(OCCO)CC3)c2=O)cn1 (stereo not drawn)	35	51	97.8 (inactive)	191 (active)
O=c1cc(-c2ccc(O)cc2)oc2cc(OC3OC(CO)C(O)C(O)C3O)c(C3OC(CO)C(O)C(O)C3O)c(O)c12 (stereo not drawn) [Saponarin]	98.8	89.5	108 (inactive)	94.4 (inactive)
CNc1ncnc2c1ncn2C1CC(OP(=O)([O-])O)C(COP(=O)([O-])O)O1.[NH4+].[NH4+] (stereo not drawn)	104	100	95 (inactive)	92.4 (inactive)
CC(C)c1cc(C(C)C)c(CC(=O)NS(=O)(=O)Oc2c(C(C)C)cccc2C(C)C)c(C(C)C)c1	94.4	103	89.8 (inactive)	110 (inactive)
CCCCS(=N)(=O)CCC(N)C(=O)O [L-Buthionine-sulfoximine]	102	96.6	97.4 (inactive)	95.6 (inactive)
CCCCCCCCCCCC=CC(C)(C)C=CCCCC(=O)O [7,7-Dimethyleicosadienoic acid]	105 ± 6.3	99.5 ± 3.4	99 (inactive)	95.5 (inactive)
COc1cc2ncc(-c3ccccc3)nc2cc1OC [Tyrphostin AG 1296]	98.1	106	97.3 (inactive)	111 (inactive)
COC(=O)Nc1nc2ccc(Sc3ccccc3)cc2[nH]1 [Fenbendazole]	64	95.7	99.2 (inactive)	177 (active)
NC(=O)Nc1sc(-c2ccc(F)cc2)cc1C(N)=O	75.6	60.6	96.3 (inactive)	177 (active)

SMILES	cell number (HCC1569 [1])	cell number (TDF [2])	H1.0 immunofluorescence intensity (TDF [3])	H1.0 immunofluorescence intensity (HCC1569 [4])
O=C1OC(C(O)CO)C(O)=C1O (stereo not drawn) [Ascorbic acid]	100	103	94 (inactive)	95.2 (inactive)
Nc1nc(OCc2cc(Br)cs2)c2[nH]cnc2n1 [6-[(4-bromo-2-thienyl)methoxy]-1H-purin-2-amine]	101	107	97.7 (inactive)	113 (inactive)
CN1CCC(c2c(O)cc(O)c3c(=O)cc(-c4ccccc4Cl)oc23)C(O)C1 (stereo not drawn) [Alvocidib]	59.4	19.9	132 (active)	111 (inactive)
CC(N)(Cc1ccc(O)c(O)c1)C(=O)O (stereo not drawn) [Methyldopa]	107	100	102 (inactive)	94 (inactive)
CN1C(=O)CCC1c1cccnc1 (single isomer, unassigned; (-)) [(-)-Cotinine]	102 ± 1.1	112 ± 5.4	93.5 (inactive)	93 (inactive)
Cl.NC12CC3CC(CC(C3)C1)C2 [Amantadine.HCl]	103	103	92.2 (inactive)	99 (inactive)
CC1=NN(c2ccccc2)C(=O)C1	101	111	93.5 (inactive)	97.6 (inactive)
Nc1nc(Nc2ccccc2)nc2c1ncn2C1OC(CO)C(O)C1O (stereo not drawn) [2-Phenylaminoadenosine]	101	100	90 (inactive)	102 (inactive)
CN1c2cc3c(cc2N=C(c2ccc(C(=O)O)cc2)c2ccccc21)C(C)(C)CCC3(C)C	77	88.5	93.8 (inactive)	112 (inactive)
N#CC(=C1Nc2ccccc2S1)c1ccnc(NCCc2cccnc2)n1 [JNK Inhibitor V]	73.6	87.4	108 (inactive)	123 (inactive)
CCN(CC)CCCC(C)Nc1ccnc2cc(Cl)ccc12.O=P(O)(O)O.O=P(O)(O)O (stereo not drawn) [Chloroquine diphosphate]	98.3	106	94.7 (inactive)	94.1 (inactive)
O=c1ccn(C2OC(COP(=O)([O-])OP(=O)([O-])O)C(O)C2O)c(=O)[nH]1.[Na+].[Na+] (stereo not drawn) [Uridine 5'-diphosphate sodium]	105	106	95.6 (inactive)	98.7 (inactive)
Nc1ncnc2c1ncn2C1CCCO1 (stereo not drawn)	76.9	96.4	99 (inactive)	183 (active)
CCCCCC(O)C=CC1C(O)CC(O)C1CCCCCCC(=O)O (stereo not drawn) [Prostaglandin F1a]	106	101	91.9 (inactive)	97.7 (inactive)
NC(C(=O)NC1C(=O)N2C(C(=O)O)=C(Cl)CSC12)c1ccccc1 (stereo not drawn) [Cefaclor]	101	99.5	103 (inactive)	85.8 (inactive)
CC(=O)CC/C=C(\C)CC/C=C(\C)CC/C=C(\C)CCC=C(C)C	100	96.2	104 (inactive)	105 (inactive)
CCCCCCCCC=CCCCCCCCCCCCCCC(=O)O [15(Z)-Tetracosenoic acid]	103	98.8	94.8 (inactive)	99.1 (inactive)
Nc1nc(=O)c2ncn(COC(CO)CO)c2[nH]1 [Ganciclovir]	105 ± 4	99.6 ± 5.2	95.2 (inactive)	99.6 (inactive)
COc1cc(NS(=O)(=O)c2ccc(N)cc2)nc(OC)n1 [Sulfadimethoxine]	103	109	96.7 (inactive)	92.3 (inactive)
CNCC(O)c1ccc(O)c(O)c1.O=C(O)C(O)C(O)C(=O)O [L-(+)-Epinephrine tartrate]	104	97	93.2 (inactive)	106 (inactive)
CCCCCC(O)C=CC=CC=CC(O)CC=CCCCC(=O)O (stereo not drawn)	101	100	94.8 (inactive)	107 (inactive)
CC1=NC(=NNc2cc(S(=O)(=O)[O-])c3cc([N+](=O)[O-])cc(S(=O)(=O)[O-])c3c2)C(COP(=O)([O-])[O-])=C(C=O)C1=O.[Na+].[Na+].[Na+].[Na+] [PPNDS tetrasodium]	104	115	91 (inactive)	100 (inactive)
CC1C2CCC3C4CC=C5CC(N(C)C)CCC5(C)C4CCC32CN1C (stereo not drawn) [Conessine]	103	104	109 (inactive)	113 (inactive)
CC1CCC2C(C)C(OC(=O)CCC(=O)O)OC3OC4(C)CCC1C32OO4 (stereo not drawn) [Artesunate]	87.2 ± 1.8	88.2 ± 5.5	99.1 (inactive)	124 (inactive)
Cl.Cl.Cl.NCCC1CCCC(CCN)N1 (stereo not drawn) [MDL 26,630 trihydrochloride]	104	105	93.7 (inactive)	85.3 (inactive)
O=C(Cc1ccc(Cl)c(Cl)c1)OCCN1CCCC1.O=C(O)C(=O)O [AC 915 oxalate]	101	105	92.1 (inactive)	99 (inactive)
